Test results: PubChem BioAssay AID488890 (Southern Research Specialized Biocontainment Screening …, 2010)
Among all 320,000 compounds or so, about 1,300 (0.41%) were called active. Inconclusive results (about 3%) are left out. No rule for the calls is given here. Not all results are given here. Entries with a potency or affinity are not part of this list.

Test: growth inhibition of non-replicating M. tuberculosis (AID 488890);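 also: plate controls were DMSO cells for no effect and high antibiotic wells for full effect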
Conditions: Mycobacterium tuberculosis non-replicating, at 25 µM, stronger effect = higher value

| SMILES | inhibition [%] |
| --- | --- |
| COc1ccc(C2CC(C(F)(F)F)n3ncc(C(=O)O)c3N2)cc1OC (stereo not drawn) | -8.85 |
| COc1cc(OC)cc(C(=O)NC(=S)N2C[C@H]3C[C@H](C2)c2cccc(=O)n2C3)c1 | -9.19 |
| CN(CC(=O)NCc1cccnc1)S(=O)(=O)c1ccc(F)cc1 | -7.08 |
| COc1ccc(/C=N/NC(=O)c2ccccc2OCc2ccccc2)c(OC)c1 | 32 |
| C/C(=N\NC(=O)Cc1ccc([N+](=O)[O-])cc1)c1cccnc1 | -2.22 |
| Cc1cc(C(=O)NNC(=O)c2cccs2)c(C)o1 | 5.92 |
| COc1ccccc1C(=O)Nc1ccc(S(=O)(=O)Nc2nccs2)cc1 | 16 |
| COc1cccc(C2C(C#N)=C(N)SC(c3ccccc3)C2[N+](=O)[O-])c1 (stereo not drawn) | 20.5 |
| Cc1ccccc1C1=NC(c2ccc(F)cc2F)ON1 (stereo not drawn) | 8.21 |
| O=C(NCCCN1CCOCC1)c1ccccc1-c1ccccc1 | 3.82 |
| CSc1ccccc1NC(=O)c1cc(C)on1 | 1.57 |
| COc1cc(C(=O)Nc2nc(OC)c(-c3ccccc3)c(OC)n2)cc(OC)c1OC | -16.2 |
| CCOc1cc(/C=N/NC(=O)COc2ccccc2C)ccc1OC(=O)c1cccs1 | 9.01 |
| COc1cc(/C=N/NC(=O)CNC(=O)c2ccccc2)ccc1OC(=O)c1cccs1 | 39.5 |
| COc1ccc(/C=N/NC(=O)c2cccnc2)cc1CN1CCOCC1 | 8.75 |
| COc1cc(/C=N\NC(=O)c2ccc(C)nc2)ccc1OC(=O)c1cccc(F)c1 | -1.23 |
| COc1ccc(/C=N/NC(=O)c2ccc(Br)cc2)cc1CN1CCOCC1 | -2.91 |
| COc1cc(/C=N/NC(=O)c2ccncc2)ccc1OC(=O)c1cc(OC)c(OC)c(OC)c1 | 52.1 |
| CCOc1cc(/C=N/NC(=O)COc2ccc(C)cc2)ccc1OC(=O)c1cccs1 | 48.1 |
| COc1cc(/C=N/NC(=O)COc2ccccc2C)ccc1OC(=O)c1cccs1 | 30.8 |
| COc1cc2[nH]c(=O)n(CCC(=O)NCCC(C)C)c(=O)c2cc1OC | -11 |
| O=C(NCCC1CCCCN1S(=O)(=O)c1cccs1)C(=O)NCc1ccccc1 (stereo not drawn) | 10.3 |
| CC1(C)CC(=O)C=C(/C=C/c2ccccc2)C1 | -7.3 |

| SMILES | inhibition [%] |
| --- | --- |
| COc1ccc(CN(C)C(=O)c2ccc(NS(=O)(=O)c3ccc4[nH]c(=O)[nH]c4c3)cc2)c(OC)c1OC | 35.7 |
| O=C(N/N=C/C(Br)=C/c1ccccc1)c1ccccc1F | 49.9 |
| O=C(c1cc(S(=O)(=O)N2CCC3(CC2)OCCO3)ccc1F)N1CCC2(CC1)OCCO2 | -5.64 |
| CCOC(=O)N1CCN(C(=O)NC23CC4CC(CC(C4)C2)C3)CC1 | -9.51 |
| CCOCC(=O)OCC(=O)NC12CC3CC(CC(C3)C1)C2 | -7.93 |
| CCCN1CCN(S(=O)(=O)c2ccc(-n3cnnn3)cc2)CC1 | 0.97 |
| COc1ccc(CCNC(=O)C2CCCN(S(=O)(=O)N3CCCCCC3)C2)cc1OC (stereo not drawn) | 14.5 |
| CCOc1ccc(/C=C/C(=O)N(CC)CC(=O)Nc2ccc3c(c2)OCCO3)cc1OC | 13.6 |
| COc1ccc(N2CCN(Cc3nc4cc(Cl)ccc4c(=O)[nH]3)CC2)cc1 | 0.72 |
| CCCn1nnnc1NCc1ccc(OC)cc1 | 37 |
| CCCn1nnnc1NCc1ccc(F)cc1 | 24.5 |
| CCCn1nnnc1NCc1ccc(N(C)C)cc1 | 2.84 |
| CC(C)c1ccc(CNc2nnnn2C)cc1 | 44.6 |
| CN(Cc1ccccc1)C(=O)COC(=O)C1CCN(S(=O)(=O)c2ccc(Cl)c(C(F)(F)F)c2)CC1 | -14.1 |
| CC1CCN(C(=O)C2CCC(CNc3c(N4CCCCC4)c(=O)c3=O)CC2)CC1 (stereo not drawn) | 15.8 |
| OCc1cn(-c2ccccc2)nc1-c1ccc(-c2nn(-c3ccccc3)cc2CO)cc1 | -3.64 |
| O=Cc1cn(-c2ccccc2)nc1-c1ccc(F)cc1 | 1.85 |
| COc1ccc(-c2nn(-c3ccccc3F)cc2CNCCn2nc(C)cc2C)cc1 | 52.6 |
| Cc1ccc(-n2cc(CNCCN3CCOC3=O)c(-c3ccc(F)cc3)n2)cc1 | 26.6 |
| O=C(c1ccc2oc(Cc3ccc(Cl)cc3)nc2c1)N1CC[C@H](O)C1 | -2.21 |
| CC#CCN(Cc1ccco1)C(=O)c1ccc(OC2CCN(Cc3ccccn3)CC2)cc1 | 10.1 |
| COc1ccc(/C=C(/C#N)C(=O)Nc2cccnc2)cc1OC | -2.65 |
| C#CCOCCOCCOCCNc1nc(N2CCN(C(=O)C([C@@H](C)CC)n3cc(C(N)CC(C)C)nn3)CC2)nc(N2CCN(C(=O)[C@H](CCC(=O)O)n3cc(C(N)CC(C)C)nn3)CC2)n1 (stereo partly drawn) | -10.1 |

| SMILES | inhibition [%] |
| --- | --- |
| Cc1ccccc1N=C(NO)c1nonc1N | -6.6 |
| O=C(O)c1ccc(Cl)c(S(=O)(=O)Nc2cccc(C(=O)Nc3cccc(C(F)(F)F)c3)c2)c1 | 26.6 |
| COc1cc(C=Nc2c(C)cc(C)cc2C)ccc1OC(C)=O | -9.04 |
| COc1cc(SC)ccc1C(=O)Nc1cccc(S(=O)(=O)NC2=NCCC2)c1 | 24.7 |
| Cc1ccc(C)c(-n2sc3ccc(F)cc3c2=O)c1 | -21.9 |
| O=c1c2cc(F)ccc2sn1-c1ccccc1 | 20.9 |
| Cc1ccc(S(=O)(=O)N2CCC(=O)N(C(CO)C(C)C)CC2)cc1 (stereo not drawn) | -0.84 |
| Cc1ccc(C(=O)c2ccc(C(F)(F)F)cc2)cc1 | 23.7 |
| CC(O)C(=O)N/N=C/c1ccccc1C(=O)O (stereo not drawn) | -1.19 |
| COc1ccc2[nH]c3c(Cl)ncnc3c2c1 | 66.1 |
| COc1ccc2c(c1)[nH]c1c(C)nccc12 | 0.33 |
| COc1ccc(NC(=O)C2CCCN(C(=O)c3ccc(Cl)cc3)C2)cc1Cl (stereo not drawn) | 5.35 |
| CCOc1ccc(CNC(=O)Cn2ccc3cc(S(=O)(=O)N4CCCC4)ccc32)cc1 | 9.09 |
| CC(NC(=O)Cc1ccsc1)c1ccc(F)cc1 (stereo not drawn) | 3.93 |
| COc1ccc(Br)c(C(=O)N2CCN(S(=O)(=O)/C=C/c3ccccc3)CC2)c1 | 17.6 |
| CCc1ccc(N2CC(C(=O)Nc3ccc(S(=O)(=O)NCC4CCCO4)cc3)CC2=O)cc1 (stereo not drawn) | -5.44 |
| S=c1[nH]nc(-c2cccs2)n1/N=C/c1cn(-c2ccccc2)nc1-c1cccs1 | -1.62 |
| O=C(N/N=C/c1cn(-c2ccccc2)nc1-c1cccs1)c1ccccc1F | 3.19 |
| NC(=O)N/N=C/c1cn(-c2ccccc2)nc1-c1cccs1 | 8.14 |
| O=Cc1cn(-c2ccccc2)nc1-c1ccccc1 | -1.35 |
| CC1(C)CC(=O)C(=Cc2cn(-c3ccccc3)nc2-c2ccccc2)C(=O)C1 | 44.3 |
| Cc1nc2ccccc2c(=O)n1/N=C/c1cn(-c2ccccc2)nc1-c1cccs1 | 3.43 |
